# Source: PubChem BioAssay (EPA / NIEHS)
# Inconclusive results are not listed. Activity calls are given as the source filed them. Rule for the calls, unless noted: active = hit-call score of the fitted dose curve at least 0.9, where 1 is the maximum; inconclusive = response in the unintended direction; inactive = score below 0.9.
# Experiments:
# [1] = Tanguay_ZF_120hpf_TRUN_legacy: (Legacy) Oregon State University Tanguay Lab 120 Hour Post-fertilization zebrafish Assay for Truncated Body (AID 2283655)
# Method in brief: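 Single dechorionated zebrafish embryos received test chemical from 6 hpf in 0.64% DMSO, kept at 28C. At 120 hpf, brightfield inspection noted any truncated body.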
# [2] = Tanguay_ZF_120hpf_NC_legacy: (Legacy) Oregon State University Tanguay Lab 120 Hour Post-fertilization zebrafish Assay for Notochord and Tail Malformation (AID 2283656)
# Method in brief: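 Dechorionated Tropical 5D wild-type zebrafish embryos, one per well from 6 hpf, statically exposed to 120 hpf at 28C in 0.64% DMSO final. Notochord distortion scored present/absent by brightfield; dead embryos excluded.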
# [3] = system: Thyroperoxidase (TPO), gene 54314; experiment: CCTE_Simmons_AUR_rTPO: CCTE's Amplex UltraRed Assay for Thyroperoxidase (TPO) Inhibition, Simmons Lab (AID 2283662);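 for AC50: potency for loss of signal meaning inhibition of peroxidase activity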
# Method in brief: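 Cell-free peroxidase activity assay using rat thyroid gland microsomes with excess H2O2 (300 uM) and 25 uM Amplex UltraRed. Compounds tested from 5 nM to 87.5 uM; fluorescence measured after 30 min at 37C, analysed relative to DMSO baseline.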
# [4] = CCTE_Simmons_CellTiterGLO_HEK293T: Viability Assessment in CCTE's Assays for Thyroperoxidase (TPO) Inhibition, Simmons Lab (AID 2283665);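 for AC50: cells exposed to compound for 24 h before readout; actives reduce ATP signal below DMSO vehicle meaning cytotoxicity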
# Method in brief: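 HEK293T, 10 000 cells/well, DMEM + 1% FBS; 8-pt titration 5 nM–87.5 uM [final], 0.5% DMSO; 24 hr, 37C, 5% CO2; CellTiter-Glo luminescence; n=3 biological replicates.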
# [5] = Tanguay_ZF_120hpf_TR_legacy: (Legacy) Oregon State University Tanguay Lab 120 Hour Post-fertilization zebrafish Assay for Touch Response (AID 2283667)
# Method in brief: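 Tropical 5D wild-type zebrafish embryos were exposed statically in sealed, foil-covered plates at 28C until 120 hpf, with 0.64% (vol/vol) final DMSO. Touch response was scored as present or absent; embryos that died were not scored.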
# [6] = Tanguay_ZF_120hpf_ActivityScore_legacy: (Legacy) Oregon State University Tanguay Lab 120 Hour Post-fertilization zebrafish Assay Score for Activity (AID 2283742);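 for AC50: static exposure from 6 hpf until 120 hpf at 28 °C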
# Method in brief: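 Tropical 5D wild-type zebrafish embryos, dechorionated with pronase at 4 hpf, were exposed singly from 6 hpf to 120 hpf statically at 28C in 0.64% DMSO. Malformations and mortality were scored as binary by brightfield, with the activity score combining 18 morphology components.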
# [7] = CCTE_Padilla_ZF_144hpf_TERATOSCORE: (Legacy) CCTE's 144 Hour Post-fertilization zebrafish Assay Teratoscore, Padilla Lab (AID 2283679; active = hit-call score of the fitted dose curve at least 0.9, where 1 is the maximum; inactive = score below 0.9;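 for AC50: zebrafish embryos with chorions exposed by immersion from 6-8 hpf to 5 dpf with daily renewal; teratogenicity score from eye scoring of death hatching and malformations at 144 hpf; higher score means more developmental defects relative to DMSO baseline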)
# Method in brief: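 Larvae scored by eye at 144 hpf for death, hatching and malformations after a day in clean Hanks'. Before that, daily-renewed exposure at 80 uM (0.4% DMSO, 26C) from roughly 6-8 hpf through 5 dpf, 4 embryos per chemical.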
# [8] = STM_H9_OrnithineISnorm_perc: Stemina devTOX quickPredict H9 human embryonic stem cell (hESC)-based Assay for Ornithine (ORN) Metabolite Biomarker, Normalized (AID 2283712; active = hit-call score of the fitted dose curve at least 0.9, where 1 is the maximum; inactive = score below 0.9;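 note: ornithine released into spent medium during last day measured by mass spectrometry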)
# Method in brief: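 H9 human embryonic stem cells kept pluripotent receive test chemical over 72 h, refreshed daily by media exchange. Media from the closing 24 h is deproteinized and analysed by UPLC-HRMS on an amide column; ornithine signal is scaled to labelled standard and vehicle.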
# [9] = STM_H9_CystineISnorm_perc: Stemina devTOX quickPredict H9 human embryonic stem cell (hESC)-based Assay for Cystine (CYSS) Metabolite Biomarker, Normalized (AID 2283713; active = hit-call score of the fitted dose curve at least 0.9, where 1 is the maximum; inactive = score below 0.9)
# Method in brief: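 H9 hESC, pluripotent; compound 72h, re-dosed q24h with medium change. Last-24h medium → 40% acetonitrile deproteinization → UPLC-HRMS. CYSS area / C13-CYSS standard, then % of 0.1% DMSO median.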
# [10] = STM_H9_OrnCyssISnorm_ratio: Stemina devTOX quickPredict H9 human embryonic stem cell (hESC)-based Assay for Ornithine (ORN):Cystine (CYSS) Ratio (AID 2283714)
# Method in brief: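 Undifferentiated H9 hESCs were exposed to compound for 72h with media and chemical replaced every 24h. Final 24-h conditioned media were deproteinized and analysed by UPLC-HRMS. ORN and CYSS peak areas were normalized to C13 internal standards and the ratio taken versus 0.1% DMSO.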
# [11] = CEETOX_H295R_MTT_cell_viability: Viability Assessment in the CeeTox HT-H295R MTT Assay (AID 2283718; active = hit-call score of the fitted dose curve at least 0.9, where 1 is the maximum; inactive = score below 0.9)
# Method in brief: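 H295R cells prestimulated 48 h with 10 uM forskolin, then exposed 48 h to test chemical (0.1% DMSO final). Viability by MTT (0.5 mg/ml, 4 h, 37 C), absorbance 570/650 nm; percent change versus DMSO, bidirectional fit.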
# [12] = read-out: solute carrier (SLC10A1), SLC10A1 (gene 6554); experiment: LTEA_HepaRG_SLC10A1: Life Technologies and Expression Analysis (LTEA) Assay for solute carrier (SLC10A1) using HepaRG (AID 2283657; active = hit-call score of the fitted dose curve at least 0.9, where 1 is the maximum; inactive = score below 0.9); conditions: mRNA level, 48 h; actives raise or lower the signal
# Method in brief: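 Differentiated HepaRG cells were plated 48 h, then exposed in serum-free induction medium for 48 h to 8 concentrations (top 100 uM, half-log steps, 0.5% DMSO). SLC10A1 mRNA was quantified by qRT-PCR normalized to ACTB, GAPDH, POLR2A; bidirectional fit versus DMSO.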
# [13] = read-out: matrix metalloproteinase-1 (MMP1), MMP1 (gene 4312); experiment: LTEA_HepaRG_MMP1: Life Technologies and Expression Analysis (LTEA) Assay for matrix metalloproteinase-1 (MMP1) using HepaRG (AID 2283658; active = hit-call score of the fitted dose curve at least 0.9, where 1 is the maximum; inactive = score below 0.9); conditions: mRNA level, 48 h; actives raise or lower the signal
# Method in brief: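 In this screen, human liver HepaRG cultures receive each chemical in duplicate for 48 h (top 100 uM, 0.5% DMSO). MMP1 expression is then quantified by TaqMan qRT-PCR with ACTB/GAPDH/POLR2A normalization.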
# [14] = read-out: Cytochrome P450 (CYP24A1_1), CYP24A1 (gene 1591); experiment: LTEA_HepaRG_CYP24A1_1: Life Technologies and Expression Analysis (LTEA) Assay for Cytochrome P450 (CYP24A1_1) using HepaRG (AID 2283671; active = hit-call score of the fitted dose curve at least 0.9, where 1 is the maximum; inactive = score below 0.9); conditions: mRNA level, 48 h; actives raise or lower the signal
# Method in brief: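 HepaRG, 48 h exposure, 8-pt half-log series from 100 uM in 0.5% DMSO, duplicates. Readout: TaqMan qRT-PCR of CYP24A1 mRNA, housekeeping-normalized (ACTB/GAPDH/POLR2A). Bidirectional curve fit vs DMSO baseline.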
# [15] = ArunA_CellTiter_hNC: Viability Assessment in the ArunA Biomedical's Oris Neural Crest (hNC) Cell Migration Assay (AID 2283752)
# Method in brief: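 Cell titer was measured with the CellTiter Aqueous One reagent after 72 h of chemical dosing. Cells were H9-derived embryonic neural crest stem cells seeded on Matrigel, 60,000 per well, and given 16 h at 37C beforehand.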
# [16] = ArunA_Migration_hNP: ArunA Biomedical's Oris Neuroprogenitor (hNP) Cell Migration Assay (AID 2283754)
# Method in brief: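 Human H9-derived hNP1 neuroprogenitors on Matrigel with LIF/bFGF, plated around seeding stoppers for 16 h at 37C; stoppers removed at start of 72 h chemical exposure. Calcein-AM staining, fluorescence 494/517 nm in detection zone; loss-of-signal vs DMSO; cytochalasin D control.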
# [17] = ArunA_Migration_hNC: ArunA Biomedical's Oris Neural Crest (hNC) Cell Migration Assay (AID 2283755)
# Method in brief: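 Human H9-derived neural crest stem cells, 60,000/well on Matrigel, 16 h at 37C, then 72 h chemical exposure after seeding-stopper removal. Migration into detection zone read as calcein-AM fluorescence (ex494/em517), relative to DMSO.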
structure (smiles),measurement,setting,value
Nc1ccc(S(=O)(=O)c2ccc(N)cc2)cc1,outcome,[1],inactive
same,outcome,[2],inactive
same,AC50,[3],6.89 µM (active)
same,outcome,[4],inactive
same,outcome,[5],inactive
same,outcome,[6],inactive
CN1CCN(Cc2cc(-c3ccc4[nH]c(=O)oc4c3)co2)[C@@H](c2ccc(F)cc2)C1,AC50,[1],16.2 µM (active)
same,outcome,[2],inactive
same,outcome,[5],inactive
same,AC50,[7],18.6 µM (active)
same,outcome,[8],inactive
same,AC50,[9],5 µM (active)
same,AC50,[10],5 µM (active)
same,outcome,[11],inactive
same,outcome,[6],inactive
Cc1ccc2ncccc2c1,outcome,[1],inactive
same,outcome,[2],inactive
same,outcome,[5],inactive
same,outcome,[6],inactive
CCOC(=O)C(C)(C)Oc1ccc(Cl)cc1,AC50,[1],65.3 µM (active)
same,outcome,[2],inactive
same,outcome,[5],inactive
same,AC50,[7],2.86 µM (active)
same,AC50,[6],37.7 µM (active)
O=C(N[C@@H](Cc1ccccc1)[C@@H](O)C(=O)N1C[C@@H](O)[C@@H](O)C1)c1cc2cc(Cl)ccc2[nH]1,outcome,[1],inactive
same,outcome,[2],inactive
same,outcome,[5],inactive
same,outcome,[6],inactive
O=c1[nH]cc(F)c(=O)[nH]1,outcome,[1],inactive
same,outcome,[2],inactive
same,AC50,[8],4.61 µM (active)
same,AC50,[9],2.71 µM (active)
same,AC50,[10],3 µM (active)
same,outcome,[6],inactive
Cc1ccc(C)c(C)c1,outcome,[1],inactive
same,outcome,[2],inactive
same,outcome,[12],inactive
same,outcome,[13],inactive
same,outcome,[14],inactive
same,outcome,[6],inactive
O=C(O)CCCCC(=O)O,outcome,[1],inactive
same,outcome,[2],inactive
same,outcome,[5],inactive
same,outcome,[6],inactive
Cc1cccc(Nc2cc(Cl)nc(SCC(=O)O)n2)c1C,outcome,[1],inactive
same,outcome,[2],inactive
same,outcome,[5],inactive
same,outcome,[8],inactive
same,AC50,[9],53.6 µM (active)
same,outcome,[11],inactive
same,outcome,[6],inactive
COc1cc(-c2nc(NC(=O)c3cc4cc(C)cc(C)c4n3CC(=O)O)sc2CCC2CCCCC2)c(OC)cc1Cl,outcome,[1],inactive
same,outcome,[2],inactive
same,outcome,[5],inactive
same,outcome,[6],inactive
CCCCCCCCCCO,outcome,[1],inactive
same,outcome,[2],inactive
same,outcome,[5],inactive
same,outcome,[7],inactive
same,outcome,[6],inactive
CC(=O)C(C)=CC1C(C)=CCCC1(C)C (stereo unspecified),outcome,[1],inactive
same,outcome,[2],inactive
same,outcome,[7],inactive
same,outcome,[6],inactive
Cc1cccc([N+](=O)[O-])c1C,outcome,[1],inactive
same,outcome,[2],inactive
same,outcome,[5],inactive
same,outcome,[6],inactive
O=C(OCCCCCOC(=O)c1ccccc1)c1ccccc1,outcome,[1],inactive
same,outcome,[2],inactive
same,outcome,[5],inactive
same,outcome,[7],inactive
same,outcome,[11],inactive
same,outcome,[6],inactive
Oc1ccc2ccccc2c1N=Nc1ccccc1,outcome,[1],inactive
same,outcome,[2],inactive
same,AC50,[12],4.88 µM (active)
same,outcome,[13],inactive
same,outcome,[3],inactive
same,AC50,[4],17 µM (active)
same,AC50,[5],25.4 µM (active)
same,outcome,[14],inactive
same,AC50,[7],5.21 µM (active)
same,outcome,[8],inactive
same,outcome,[9],inactive
same,outcome,[10],inactive
same,outcome,[11],inactive
same,AC50,[6],0.0559 µM (active)
same,outcome,[15],inactive
same,outcome,[16],inactive
same,outcome,[17],inactive
